Assay results: PubChem BioAssay (NCI)
The panel holds about 79,000 compounds, 15% with a hit somewhere; the sample as a whole holds those more often. Activity calls are given as the source filed them. Rule as the data show it: active = growth inhibition above about 70%; inactive = the rest.

Tests used:
[1] = NCI Yeast Anticancer Drug Screen. Data for the rad52 strain (AID 147);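 also: 0% = growth of vehicle-treated control cultures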; settings: S. cerevisiae rad52 mutant growth inhibition, hits give high values
How it was run: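 Inhibition of yeast growth, referenced to vehicle controls, was the measured output for a strain with defective DNA damage repair.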

[2] = NCI Yeast Anticancer Drug Screen. Data for the wt1 strain (AID 149);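 also: 0% = growth of vehicle-treated wt1 cultures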; settings: S. cerevisiae wt1 strain (SPY 50644) growth inhibition, hits give high values
How it was run: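 Readout: yeast growth inhibition, normalised to vehicle controls, in the wt1 strain exposed to test compounds.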

[3] = NCI Yeast Anticancer Drug Screen. Data for the rad50EPP+ strain (AID 151);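 also: 0% = growth of vehicle-treated control cultures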; settings: S. cerevisiae rad50 mutant strain, hits give high values
How it was run: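 Genetically defined yeast (rad50EPP+, DNA damage repair alteration) is grown with compound, and inhibition of growth is expressed relative to vehicle-treated controls.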

[4] = NCI Yeast Anticancer Drug Screen. Data for the mgt1 strain (AID 153); settings: S. cerevisiae mgt1 mutant growth inhibition, hits give high values
How it was run: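 In the mgt1 strain, test compounds were added and growth inhibition was determined relative to vehicle-treated controls.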

[5] = NCI Yeast Anticancer Drug Screen. Data for the rad50 strain (AID 155);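 also: 0% = growth of vehicle-only cultures of the same strain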; settings: S. cerevisiae rad50 strain growth inhibition, hits give high values
How it was run: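 Compounds were tested on a yeast strain with an engineered DNA damage repair alteration; the reported value is growth inhibition normalised to vehicle treatment.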

[6] = NCI Yeast Anticancer Drug Screen. Data for the mec2-1 strain (AID 157); settings: S. cerevisiae mec2-1 strain, hits give high values
How it was run: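 Each compound was tested on mec2-1 yeast, a strain altered in DNA damage repair or cell cycle control. Growth inhibition is reported relative to vehicle.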

[7] = NCI Yeast Anticancer Drug Screen. Data for the sgs1 mgt1 strain (AID 161);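 also: 0% = growth of cultures given vehicle only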; settings: S. cerevisiae sgs1 mgt1 strain, hits give high values
How it was run: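 Test agents were incubated with a DNA-repair-mutant yeast strain. Growth was then read and compared against vehicle-treated controls.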

[8] = NCI Yeast Anticancer Drug Screen. Data for the CLN2oe strain (AID 163);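 also: 0% = growth of vehicle-only control cultures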; settings: S. cerevisiae CLN2oe strain, hits give high values
How it was run: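 First, the altered yeast strain was treated with each compound; second, its growth was measured; finally, inhibition was derived by comparison with vehicle controls.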

[9] = NCI Yeast Anticancer Drug Screen. Data for the cln2 rad14 strain (AID 165);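 also: 0% = growth equal to vehicle treated cultures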; settings: S. cerevisiae cln2 rad14 strain, hits give high values
How it was run: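 Test compounds were added to cln2 rad14 yeast cultures; inhibition of growth was then determined by comparison with vehicle treatment.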

[10] = NCI Yeast Anticancer Drug Screen. Data for the bub3 strain (AID 167); settings: S. cerevisiae bub3 mutant strain, hits give high values
How it was run: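 Growth of a checkpoint-deficient yeast mutant is measured after compound exposure. Values represent inhibition relative to vehicle.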

[11] = NCI Yeast Anticancer Drug Screen. Data for the wt2 strain (AID 169);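 also: 0% = growth of vehicle-treated yeast cultures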; settings: S. cerevisiae wt2 strain growth inhibition, hits give high values
How it was run: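 The panel's yeast strains carry defined changes in DNA repair or cell cycle genes. Each strain is grown with compound, and growth loss is scored relative to vehicle.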

[12] = NCI Yeast Anticancer Drug Screen. Data for the mlh1 strain (AID 171);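 also: 0% = growth of vehicle-treated control cultures of the same strain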; settings: S. cerevisiae mlh1 strain growth inhibition, hits give high values
How it was run: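 Inhibition values reflect reduced yeast growth in the presence of compound, referenced to vehicle controls, using a strain chosen for its alteration in DNA repair or cell cycle control.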

[13] = NCI Yeast Anticancer Drug Screen. Data for the sgs1 strain (AID 173);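 also: 0% = growth of vehicle-only control cultures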; settings: S. cerevisiae sgs1 mutant, hits give high values
How it was run: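 Vehicle-treated cultures served as reference for growth inhibition of a yeast strain altered in DNA damage repair or cell cycle control after compound exposure.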

[14] = NCI Yeast Anticancer Drug Screen. Data for the mlh1 rad18 strain (AID 175); settings: S. cerevisiae mlh1 rad18 strain growth inhibition, hits give high values
How it was run: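 Inhibition values reflect reduced growth of mutant yeast versus vehicle-treated controls following compound exposure; the mutations affect DNA damage repair.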

[15] = NCI Yeast Anticancer Drug Screen. Data for the rad18 strain (AID 177); settings: S. cerevisiae rad18 mutant growth inhibition, hits give high values
How it was run: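 Steps: expose repair-mutant yeast to compound; measure growth; express as inhibition relative to vehicle control.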

[16] = NCI Yeast Anticancer Drug Screen. Data for the rad14 strain (AID 159);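 also: 0% = growth of vehicle-treated control cultures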; settings: S. cerevisiae rad14 strain growth inhibition, hits give high values
How it was run: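 Compound-treated yeast with a defined DNA-repair lesion; growth inhibition normalised to vehicle-treated cultures.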

[17] = at 5.0 µM (retest, dose inferred, filed as 0.5)
[18] = at 50.0 µM (retest, dose inferred, filed as 5.0)

Measured: growth inhibition

Cc1ccccc1NC(=O)c1c(C)oc2c1C(=O)c1ccccc1C2=O
inactive: [1]; at 1.2 µM -7% | [1]; at 3.7 µM -6% | [1]; at 11.0 µM 3% | [1]; at 33.0 µM 17% | [1]; at 100.0 µM 69% | [2]; at 1.2 µM -28% | [2]; at 3.7 µM -23% | [2]; at 11.0 µM -23% | [2]; at 33.0 µM -5% | [2]; at 100.0 µM 60% | [3]; at 1.2 µM -8% | [3]; at 3.7 µM -17% | [3]; at 11.0 µM 7% | [3]; at 33.0 µM 42% | [4]; at 1.2 µM -40% | [4]; at 3.7 µM -35% | [4]; at 11.0 µM -21% | [4]; at 33.0 µM 57% | [5]; at 1.2 µM -13% | [5]; at 3.7 µM -12% | [5]; [17] 6% | [5]; at 11.0 µM -1% | [5]; at 33.0 µM 7% | [5]; [18] 33% | [6]; at 1.2 µM -28% | [6]; at 3.7 µM -31% | [6]; [17] -10% | [6]; at 11.0 µM -24% | [6]; at 33.0 µM 19% | [6]; at 50.0 µM 50.5% | [7]; [17] -10% | [7]; [18] 3% | [8]; at 1.2 µM -13% | [8]; at 3.7 µM 19% | [8]; at 11.0 µM 9% | [8]; at 33.0 µM 39% | [9]; [17] 1% | [9]; [18] 51% | [9]; at 50.0 µM 53.1% | [10]; at 1.2 µM -57% | [10]; at 3.7 µM -36% | [10]; [17] 17% | [10]; at 11.0 µM -23% | [10]; at 33.0 µM 25% | [10]; at 50.0 µM 69.2% | [11]; at 1.2 µM -6% | [11]; at 3.7 µM -7% | [11]; at 11.0 µM 14% | [11]; at 33.0 µM 30% | [12]; at 1.2 µM -2% | [12]; at 3.7 µM -8% | [12]; at 11.0 µM -12% | [12]; at 33.0 µM -5% | [13]; at 1.2 µM -15% | [13]; at 3.7 µM -15% | [13]; at 11.0 µM -2% | [13]; at 33.0 µM 24% | [14]; [17] -2% | [15]; at 1.2 µM -23% | [15]; at 3.7 µM -24% | [15]; at 11.0 µM -17% | [15]; at 33.0 µM -8% | [15]; at 100.0 µM 55%
active: [3]; at 100.0 µM 82% | [4]; at 100.0 µM 93% | [5]; at 50.0 µM 82.2% | [5]; at 100.0 µM 86% | [6]; [18] 71% | [6]; at 100.0 µM 92% | [7]; at 50.0 µM 71% | [8]; at 100.0 µM 87% | [10]; [18] 94% | [10]; at 100.0 µM 85% | [11]; at 100.0 µM 87% | [12]; at 100.0 µM 85% | [13]; at 100.0 µM 83% | [14]; [18] 76% | [14]; at 50.0 µM 77%

O=C(O)c1ccccc1C(=O)OC1CCc2ccccc2C1 (stereo unspecified)
inactive: [1]; at 1.2 µM -3% | [1]; at 3.7 µM -2% | [1]; at 11.0 µM 0% | [1]; at 33.0 µM 18% | [1]; at 100.0 µM 46% | [2]; at 1.2 µM -5% | [2]; at 3.7 µM -7% | [2]; at 11.0 µM -80% | [2]; at 33.0 µM -1% | [2]; at 100.0 µM 27% | [3]; at 1.2 µM 0% | [3]; at 3.7 µM -4% | [3]; at 11.0 µM -1% | [3]; at 33.0 µM -8% | [3]; at 100.0 µM -12% | [5]; at 1.2 µM -1% | [5]; at 3.7 µM 0% | [5]; [17] -12% | [5]; at 11.0 µM 1% | [5]; at 33.0 µM 14% | [5]; [18] 17% | [5]; at 50.0 µM 26.4% | [5]; at 100.0 µM 39% | [6]; at 1.2 µM -6% | [6]; at 3.7 µM -9% | [6]; [17] -20% | [6]; at 11.0 µM -11% | [6]; at 33.0 µM 13% | [6]; [18] 26% | [6]; at 50.0 µM 50.1% | [6]; at 100.0 µM 36% | [16]; at 1.2 µM -5% | [16]; at 3.7 µM -7% | [16]; at 11.0 µM -7% | [16]; at 33.0 µM 11% | [16]; at 100.0 µM 52% | [7]; [17] 1% | [7]; [18] 45% | [7]; at 50.0 µM 50.4% | [8]; at 1.2 µM -10% | [8]; at 3.7 µM -14% | [8]; at 11.0 µM -11% | [8]; at 33.0 µM 39% | [8]; at 100.0 µM 62% | [9]; [17] -74% | [9]; [18] -12% | [9]; at 50.0 µM 58% | [10]; at 1.2 µM -9% | [10]; at 3.7 µM -10% | [10]; [17] -1% | [10]; at 11.0 µM -9% | [10]; at 33.0 µM 17% | [10]; [18] 33% | [10]; at 50.0 µM 55.8% | [10]; at 100.0 µM 53% | [11]; at 1.2 µM -4% | [11]; at 3.7 µM -6% | [11]; at 11.0 µM -9% | [11]; at 33.0 µM -2% | [11]; at 100.0 µM 25% | [12]; at 1.2 µM -5% | [12]; at 3.7 µM -9% | [12]; at 11.0 µM -6% | [12]; at 33.0 µM 14% | [12]; at 100.0 µM 42% | [13]; at 1.2 µM -4% | [13]; at 3.7 µM -4% | [13]; at 11.0 µM -3% | [13]; at 33.0 µM 14% | [13]; at 100.0 µM 45% | [14]; [17] -4% | [14]; [18] 33% | [14]; at 50.0 µM 22.7% | [15]; at 1.2 µM -2% | [15]; at 3.7 µM -1% | [15]; at 11.0 µM -1% | [15]; at 33.0 µM 6% | [15]; at 100.0 µM 31%
